Data taken from PubChem BioAssay (Tox21).
Inconclusive results are not listed. Calls of active or inactive are those of the source. The call rests on the fitted dose curve; in most records, active means well fitted cell-killing curve with a large enough effect in the repeat runs; inconclusive means weak or mixed curves, or effect the other way; inactive means no such curve, though single readings can be large or run the other way.
On the % scale 0 is the no-effect control and ±100 the full control effect.

Assay: qHTS assay to identify small molecule antagonists of the retinoid-related orphan receptor gamma (ROR-gamma) signaling pathway - cell viability counter screen (AID 1159520); further: nearly all actives have a fitted effect of over 50% in size
Conditions: Tet-on RORgamma CHO cells viability, ATP luminescence, 16 h; series mostly up to 92.4 µM
Description: U.S. Tox21 Program National Center for Advancing Translational Sciences [NCATS] NIH Chemical Genomics Center [NCGC] U.S. Environmental Protection Agency [EPA] National Institutes of Environmental Health Sciences [NIEHS] National Toxicology Program [NTP] U.S. Food and Drug Administration [FDA] Tox21 Assay Overview: Nuclear steroid hormone receptors are involved in many biological processes including inflammatory responses, cell proliferation, and apoptosis. Environmental factors or compounds disrupting these nuclear receptor pathways and gene expression may promote susceptibility to immunotoxicants and autoimmune diseases. One important group of these expression factors are the retinoid-related orphan receptors. To assess compounds that may interfere with the retinoid-related orphan receptor gamma (ROR-gamma) transcription factor, a cell-based luciferase assay was used. The CHO cell-based assay utilizes a TET-inducible ROR expression factor and ROR response element-LUC reporter gene. Reporter gene activity was induced using Doxycycline Hyclate and measured after 16 hr incubation. Tet-on ROR gamma CHO cells were used to screen against the Tox21 10K compound library for cytotoxicity by measuring the viability of the cells based on the quantitation of the ATP.
Tox21 Assay Protocol Summary: Tet-on ROR gamma CHO cells were dispensed at 1,000 cells in 4 uL of culture medium per well into white wall/solid bottom 1536-well plates using a Multidrop Combi (Thermo Scientific, Waltham, MA) dispenser. Following incubation at 37 C and 5% CO2 for 4 hr, 23 nL of compounds dissolved in DMSO, positive controls or DMSO only were transferred by a Pintool station (Kalypsys, San Diego, CA) and after 2 hr incubation at 37 C, one ul of 1 uM (final concentration) of Doxycycline Hyclate was added to all the wells by using a Flying Reagent Dispenser (FRD) (Aurora Discovery, San Diego, CA). After 16 hr incubation at 37 C and 5% CO2, 5 uL of CellTiter-Glo reagent (Promega Corporation, Madison, WI) was added to each assay plate using FRD. After 30 min incubation at room temperature, luminescence was quantified on a ViewLux plate reader (Perkin Elmer, Waltham, MA).
For `CCCCCCCCN1CCCC1=O`, the outcome was “inactive”.
With `Nc1ccccn1` the outcome was “inactive”.
For `Nc1ccn([C@@H]2O[C@H](CO)[C@@H](O)C2(F)F)c(=O)n1`, the outcome was “inactive”.
For `CC(C)(C)C(=O)Oc1ccc(S(=O)(=O)Nc2ccccc2C(=O)NCC(=O)O)cc1`, the outcome was “inactive”.
With `CCO[Si](OCC)(OCC)c1ccccc1` the outcome was “inactive”.
For `CC1(C)[C@@H]2CC[C@@]1(C)[C@H](O)C2`, the outcome was “inactive”.
In the case of `COCCOCC(OC)OC`, the outcome is reported as “inactive”.
For `CCCOC(=O)CC`, the outcome was “inactive”.
For `c1ccc(CCc2ccccc2)cc1`, the outcome was “inactive”.
For `O=Cc1cccc(Br)c1`, the outcome was “inactive”.
In the case of `CCN[C@H]1C[C@H](C)S(=O)(=O)c2sc(S(N)(=O)=O)cc21`, the outcome is reported as “inactive”.
For `CC1=C(C/C=C(\C)CCC[C@H](C)CCC[C@H](C)CCCC(C)C)C(=O)c2ccccc2C1=O`, the outcome was “inactive”.
With `CC[N+](C)(CC)CCOC(=O)C1c2ccccc2Oc2ccccc21` the outcome was “inactive”.
In the case of `Cc1ccccc1N=C(N)N=C(N)N`, the outcome is reported as “inactive”.
In the case of `CCCCCCCCCCCCCCC(=O)O`, the outcome is reported as “inactive”.
For `CCCCCC(=O)OCCc1ccccc1`, the outcome was “inactive”.
In the case of `CN(C)CCCCCCN(C)C`, the outcome is reported as “inactive”.
For `CC(CO)(CO)[N+](=O)[O-]`, the outcome was “inactive”.
In the case of `NS(=O)(=O)Cc1noc2ccccc12`, the outcome is reported as “inactive”.
In the case of `COc1cc(C(=O)OC(COCCC(C)C)CN2CCOCC2)cc(OC)c1OC` (stereo not given), the outcome is reported as “inactive”.
In the case of `CCCCCCC1CCC(=O)O1` (stereo not given), the outcome is reported as “inactive”.
In the case of `COc1cc(C)nc(-n2nc(C)cc2OC)n1`, the outcome is reported as “inactive”.
With `O=[N+]([O-])c1ccc(/C=N\O)o1` the outcome was “inactive”.
In the case of `CC(=O)O[C@@]12CO[C@@H]1C[C@H](O)[C@@]1(C)C(=O)[C@H](O)C3=C(C)[C@@H](OC(=O)[C@H](O)[C@@H](NC(=O)OC(C)(C)C)c4ccccc4)C[C@@](O)([C@@H](OC(=O)c4ccccc4)[C@H]21)C3(C)C`, the outcome is reported as “inactive”.
In the case of `CCN[C@@H]1C[C@H](N)[C@@H](OC2OC(CN)=CCC2N)[C@H](O)[C@H]1O[C@H]1OC[C@](C)(O)[C@H](NC)[C@H]1O` (stereo not given in full), the activity, negative = cytotoxicity is reported as 3.44% [at 0.349 µM] (inactive).
With `NC(=O)Cc1cccc2ccccc12` the outcome was “inactive”.
For `CCN1C=CN(C)C1C` (stereo not given), the outcome was “inactive”.
With `Cc1ccc(-c2ncc(Cl)cc2-c2ccc(S(C)(=O)=O)cc2)cn1` the outcome was “inactive”.
For `NCCCC[C@H](N[C@@H](CCc1ccccc1)C(=O)O)C(=O)N1CCC[C@H]1C(=O)O`, the outcome was “inactive”.
With `C[C@@H]1CCC[C@H](C)N1` the outcome was “inactive”.
For `COc1cc(C(=O)NCc2ccc(OCCN(C)C)cc2)cc(OC)c1OC`, the outcome was “inactive”.
For `N[C@@H](CCC(=O)O)C(=O)O`, the outcome was “inactive”.
For `Cc1nc2ccc(CN(C)c3ccc(C(=O)N[C@@H](CCC(=O)O)C(=O)O)s3)cc2c(=O)[nH]1`, the outcome was “inactive”.
For `CCN1CCOCC1`, the outcome was “inactive”.
With `CCCc1nn(C)c2c(=O)[nH]c(-c3cc(S(=O)(=O)N4CCN(C)CC4)ccc3OCC)nc12` the outcome was “inactive”.
In the case of `CCCCCCC#CC(=O)OC`, the outcome is reported as “inactive”.
In the case of `CC(C(=O)O)c1cccc(Oc2ccccc2)c1` (stereo not given), the outcome is reported as “inactive”.
With `COC(=O)Nc1ccc(Cl)c(Cl)c1` the outcome was “inactive”.
In the case of `O=C(O)CNC(=O)c1ccccc1`, the outcome is reported as “inactive”.
In the case of `CC1=CC(=O)[C@H]2C[C@@H]1C2(C)C`, the outcome is reported as “inactive”.
